In all, about 350,000 compounds went through this assay and about 31,000 (8.9%) were called active. A call without a number means that no potency is given here. Roughly 15% stayed inconclusive and do not appear here. The sample as a whole holds a higher share of actives than the screen did. Unmarked numbers belong to inactive results. Calls follow the shape of the dose curve; as a rule, active = well fitted inhibition curve with a large enough effect; inconclusive = small, poorly fitted or top-dose-only effect; inactive = no such curve, though single readings can be large or run the other way.
What follows are compounds tested against Histone-lysine N-methyltransferase EHMT2 (Homo sapiens) (UniProt Q96KQ7) (assay: qHTS Assay for Inhibitors of Histone Lysine Methyltransferase G9a). Settings: G9a H3K9 monomethylation, AlphaScreen, 2 h; series mostly up to 59 µM.
Histone-lysine N-methyltransferase EHMT2 (Homo sapiens), sequence (Q96KQ7 913-1193 limits assumed): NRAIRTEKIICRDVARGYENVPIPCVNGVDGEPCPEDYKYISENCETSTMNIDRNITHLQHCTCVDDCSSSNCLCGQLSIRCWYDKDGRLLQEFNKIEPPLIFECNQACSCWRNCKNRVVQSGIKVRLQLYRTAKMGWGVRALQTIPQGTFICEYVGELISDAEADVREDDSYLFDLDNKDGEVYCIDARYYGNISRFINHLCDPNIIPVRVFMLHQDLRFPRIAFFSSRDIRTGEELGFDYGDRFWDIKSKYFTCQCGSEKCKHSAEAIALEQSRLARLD
How it was run: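 Step 1: enzyme (final 20 nM) with compound, 15 min RT. Step 2: substrate peptide 500 nM and SAM 20 uM, 2 h RT. Step 3: anti-H3K9me1 antibody and AlphaScreen beads, 10 min, then plate read.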
In the case of `COc1ccc(Cn2ccnc2SCC(=O)NCc2ccco2)cc1`, the Potency was “inactive”. With `C=CCn1c(SCc2c(C)noc2C)nc2sc3c(c2c1=O)CCC(C)C3` (stereo not given) the Potency was 39.8 µM (active). `COc1ccc(NC(=O)CCNS(=O)(=O)c2ccc3c(c2)CCCC(=O)N3)cc1Cl` was tested, and the Potency was “inactive”. In the case of `COCCCN(C(=O)CSCc1ccc(C)cc1)c1c(N)n(Cc2ccccc2)c(=O)[nH]c1=O`, the Potency was “inactive”. Compound `COc1ccc(C(=O)CCc2ccccc2O)c(OC)c1` has an activity, negative = inhibition of 13.6% [at 102 µM]. In the case of `CN(Cc1nc2ccccc2s1)C(=O)c1ccc(F)cc1`, the Potency was “inactive”. `COc1ccc(/C=C2\SC(=O)N(CCC(=O)NC3CCS(=O)(=O)C3)C2=O)cc1` (stereo not given) was tested, and the Potency was “inactive”. `CC(=O)c1ccc(S(=O)(=O)NC2CC(=O)N(c3ccc4c(c3)OCCO4)C2)cc1` (stereo not given) was tested, and the Potency was “inactive”. `CCOc1[nH]n(-c2ccc(Cl)cc2)c(=O)c1C=Nc1ccc(O)cc1` was tested, and the Potency was “inactive”. `O=C1CCCN1C(=O)COc1ccc([N+](=O)[O-])cc1` was tested, and the Potency was “inactive”. With `O=[N+]([O-])c1ccc2nc(-c3ccccn3)[nH]c2c1` the Potency was “inactive”. For `O=S(=O)(NCCc1ccncc1)c1ccccc1`, the Potency was “inactive”. `CCCCN(C(=O)C1CCC1)c1c(N)n(Cc2ccccc2)c(=O)[nH]c1=O` showed an activity, negative = inhibition of -8.06% [at 12.7 µM]. In the case of `CCN(CC)S(=O)(=O)c1ccc(N2CCOCC2)c(NC(=O)C2COc3ccccc3O2)c1` (stereo not given), the Potency was “inactive”. Work on `O=C(N/N=C/c1cccc([N+](=O)[O-])c1)c1ccncc1` yielded an activity, negative = inhibition of 25.8% [at 102 µM]. With `COc1cc(CNCCSc2nnnn2C)ccc1OCc1ccc(Cl)cc1Cl` the Potency was “inactive”. `Cc1ccc(CCNC(=O)C2CCN(c3nnc(-n4cccc4CNc4ccc(C)cc4)s3)CC2)cc1` was tested, and the Potency was “inactive”. For `Cc1csc2nc(O)c(C(=O)NCCN3CCOCC3)c(=O)n12`, the Potency was “inactive”. For `COc1cccc(OCC(O)CNC(=O)c2oc3c(C)c(C)ccc3c2C)c1` (stereo not given), the activity, negative = inhibition was 14.5% [at 102 µM]. In the case of `COc1ccc(CNC(=O)CS(=O)Cc2nc(-c3cccc(C)c3)oc2C)cc1` (stereo not given), the Potency was “inactive”. With `CCOc1ccc(CNC(=O)CCc2c(C)nn(-c3ccc(N4CCCCC4)nn3)c2C)cc1` the Potency was “inactive”. In the case of `O=C(NCc1cccc(Cl)c1)C1=CC=CN2CCS(=O)(=O)N=C12`, the activity, negative = inhibition was -59.1% [at 12.7 µM]. With `Cc1c(NC(=O)Nc2ccc(F)c(Cl)c2)c(=O)n(-c2ccccc2)n1C` the Potency was “inactive”. `CCCCn1c(=O)c(CCC(=O)OCC(=O)Nc2ccc(C)c(Cl)c2)nc2ccccc21` was tested, and the Potency was “inactive”. For `O=C(CC1Oc2ccccc2NC1=O)NCc1ccc(F)cc1` (stereo not given), the Potency was “inactive”. With `CCOc1ccc(S(=O)(=O)Nc2ccc(OC)nc2)cc1` the Potency was “inactive”. `CCNC(=O)N1CCCC(C(=O)c2ccc(-c3ccccc3)cc2)C1` (stereo not given) was tested, and the activity, negative = inhibition was 51.8% [at 102 µM]. With `COc1cccc(N2CC(NS(=O)(=O)c3ccc(Cl)cc3)CC2=O)c1` (stereo not given) the Potency was “inactive”. `CCN(CC)S(=O)(=O)c1cc(C(=O)Nc2ccccn2)ccc1C` was tested, and the activity, negative = inhibition was -27.2% [at 12.7 µM]. Compound `COCCN(C(=O)CSCc1ccc(C)cc1)c1c(N)n(CC(C)C)c(=O)[nH]c1=O` has an activity, negative = inhibition of 19% [at 12.7 µM]. For `COc1ccc(S(=O)(=O)N2CCN(CC(=O)NCC3(N4CCOCC4)CCCCC3)CC2)cc1`, the activity, negative = inhibition was -3.79% [at 12.7 µM]. `O=[N+]([O-])c1ccc(N2CCN(CC(O)COc3ccccc3)CC2)cc1` (stereo not given) was tested, and the Potency was “inactive”. `Cc1cc(C)nc(NC(=O)C(C)N2C(=O)c3ccccc3C2=O)n1` (stereo not given) was tested, and the Potency was “inactive”. With `N#C/C=C\Oc1ccc(Cl)cc1N` the Potency was 44.7 µM (active). For `CCOc1cc(C(=S)N2CCOCC2)ccc1O`, the Potency was 4.47 µM (active). With `O=C(CSc1cn(CC(=O)N2CCOCC2)c2ccccc12)Nc1ccccc1` the Potency was “inactive”. `Cc1cc(NC(=O)c2cccc(N3C(=O)CCC3=O)c2)no1` was tested, and the Potency was “inactive”. In the case of `CCOC(=O)C1(Cc2ccccc2C)CCCN(C(=O)CN2C(=O)CSC2=O)C1` (stereo not given), the Potency was “inactive”. In the case of `CC(=O)c1ccc(NC(c2ccc(F)cc2)c2nnc(-c3ccccc3)o2)cc1` (stereo not given), the Potency was “inactive”. In the case of `O=c1c2ccccc2cnn1Cc1n[nH]c(=S)n1-c1ccccc1F`, the Potency was 31.6 µM (active). With `CC(=O)Nc1cc(C(=O)NCc2ccc(F)cc2Cl)ccc1Sc1ccc(Cl)cc1` the Potency was “inactive”. With `Oc1ccc(N=Cc2c(O)ccc3ccccc23)cc1` the Potency was 1 µM (active). `C=Cc1ccc(Cn2c(C(=O)OC)cc3sc(C)cc32)cc1` was tested, and the Potency was “inactive”. Work on `CC1CCN(S(=O)(=O)c2ccc3c(ccn3CC(=O)O)c2)CC1` yielded an activity, negative = inhibition of 1.09% [at 102 µM]. For `Cc1ccc(S(=O)(=O)N(C)CC(=O)NCC(c2ccc(F)cc2)N2CCOCC2)cc1` (stereo not given), the activity, negative = inhibition was 19.1% [at 12.7 µM]. For `Cc1cc(/C=C2\SC(=Nc3ccc(N4CCOCC4)cc3)N(C)C2=O)c(C)n1-c1cccnc1`, the Potency was 70.8 µM (active). `COc1cccc(CNC(=O)Cn2ncn3c(cc4ccccc43)c2=O)c1` was tested, and the Potency was “inactive”. Compound `O=S1(=O)CCN(Cc2ccccc2Cl)CC1` has an activity, negative = inhibition of -11.6% [at 102 µM]. In the case of `CCOC(=O)c1c(C)[nH]c(CCC(=O)NCCCN2CCN(c3cccc(Cl)c3)CC2)c1C`, the Potency was “inactive”. `COc1ccc(N(C)S(=O)(=O)c2ccc3c(c2)CC(C)N3C(=O)C2CC2)c(OC)c1` (stereo not given) was tested, and the Potency was “inactive”. With `Cc1cccc(C)c1-n1ncc(C(=O)NCCCN2CCCCC2)c1C1CCN(C(=O)OC(C)(C)C)CC1` the Potency was “inactive”. In the case of `CCOc1ccc(CN2CCN(Cc3ccc4cc(F)ccc4n3)CC2CCO)cc1` (stereo not given), the Potency was “inactive”. `COc1ccc2nc(Nc3nc(-c4ccncc4)cs3)sc2c1` was tested, and the Potency was “inactive”. `Cc1ccc(Cl)cc1-c1ccc(/C=N/n2cnnc2)o1` was tested, and the Potency was “inactive”. `O=C(CSc1n[nH]c(-c2cccs2)n1)N1CCCCC1` showed an activity, negative = inhibition of -2.34% [at 2.33 µM]. With `Cc1ccc(NC(=O)c2cc(-c3ccc(C)o3)nc3ccccc23)nc1` the Potency was 2.24 µM (active). In the case of `CN(C)S(=O)(=O)c1cccc(NC(=O)COC(=O)/C=C/c2cccs2)c1`, the Potency was “inactive”. `CN(CC(=O)Nc1cccc(F)c1)C(=O)C1CC(=O)N(CCc2ccccc2)C1` (stereo not given) was tested, and the Potency was “inactive”. In the case of `CCc1c(C)sc(NC(=O)c2ccc(Br)o2)c1C(=O)OC`, the Potency was “inactive”. `Cc1ccc(C)c(S(=O)(=O)c2nnn3c2nc(N2CCOCC2)c2sccc23)c1` was tested, and the Potency was “inactive”. `COc1cc(NC(=O)COC(=O)CSc2ccc3ccccc3c2)c(C)cc1[N+](=O)[O-]` was tested, and the Potency was “inactive”. With `CCCCNC(=O)CSc1nc2ccc(NC(=O)CSc3nnc(N)s3)cc2s1` the Potency was 2 µM (active). With `COc1ccccc1/C=C/C(=O)NC(=S)N1CCOCC1` the Potency was “inactive”. With `CC(OC(=O)C1CC(=O)N(Cc2ccccc2)C1)C(=O)Nc1ccccc1[N+](=O)[O-]` (stereo not given) the Potency was 56.2 µM (active). For `CCOc1ccc(CN2CCN(Cc3ccc(C)o3)CC2CCO)cc1` (stereo not given), the Potency was 70.8 µM (active). With `CC(C)CN(C(=O)CSc1nncn1C)C1CCS(=O)(=O)C1` (stereo not given) the activity, negative = inhibition was 7.97% [at 2.33 µM]. For `O=C(CN1C(=O)C2C3C=CC(C3)C2C1=O)Nc1nc(-c2ccccn2)cs1` (stereo not given), the Potency was 39.8 µM (active). With `CCc1cccc(NC(=O)C2CCCN(S(=O)(=O)c3ccc4[nH]c(=O)ccc4c3)C2)c1` (stereo not given) the Potency was “inactive”. `Nc1nc(Nc2ccccc2)nc(NCCO)c1[N+](=O)[O-]` was tested, and the Potency was “inactive”. In the case of `Cc1cccc(-c2nc(CS(=O)CC(=O)NC(C)CCc3ccccc3)c(C)o2)c1` (stereo not given), the Potency was “inactive”. In the case of `NS(=O)(=O)c1ccc(NC(=S)NC(=O)c2cccc(Br)c2)cc1`, the Potency was “inactive”. For `COc1ccc(CCn2nnnc2C(c2ccccc2)N2CCN(C)CC2)cc1OC` (stereo not given), the Potency was 70.8 µM (active). For `CCCC(NCC(=O)Nc1ccccc1C(=O)NC1CC1)c1ccccc1` (stereo not given), the Potency was “inactive”. Work on `O=C(CN1C(=O)NC2(CCCC2)C1=O)OCCOc1ccc(F)cc1` yielded an activity, negative = inhibition of -1.07% [at 0.501 µM]. In the case of `C=CCOc1ccc(/C=C/C(=O)OCC(=O)NC(C)c2ccc(F)cc2)cc1` (stereo not given), the Potency was “inactive”.
Also: nearly all actives have a fitted effect of over 75% in size.
Potency is read from the fitted curve at half-maximal effect.
